Experimental data taken from PubChem BioAssay (NCATS).
Records with an inconclusive call do not appear. Activity calls are given as the source filed them. Unless noted, the call rests on the fitted dose curve; in most records, active means well fitted curve in the direction sought with a large enough effect; inconclusive means small, poorly fitted or top-dose-only effect, or another doubt; inactive means no such curve, though single readings can be large; an effect the other way counts as inactive or inconclusive.

How the values were obtained:
[1] = target: Thioredoxin reductase 1, cytoplasmic (Rattus norvegicus) (UniProt O89049); experiment: qHTS Assay for Inhibitors of Mammalian Selenoprotein Thioredoxin Reductase 1 (TrxR1) (AID 488773); settings: Potency: inhibition;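 further: drop in NADPH fluorescence over an 8 min run after selenite addition; series mostly up to about 57 µM; on the % scale 0 is the no-effect control and ±100 the full control effect; nearly all actives have a fitted effect of over 40% in size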
Procedure, shortened: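 Inhibition is scored from the loss of NADPH fluorescence between first and last reads of an 8-min kinetic run. Selenite (400 uM) was the substrate, added after 15 min compound preincubation at room temperature.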

[2] = target: M-phase phosphoprotein 8 (Homo sapiens) (UniProt Q99549); experiment: qHTS Validation Assay for Inhibitors for MPP8 Chromodomain Interactions with Methylated Histone Tails (AID 488949);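 further: AlphaScreen signal from MPP8 chromodomain bound to biotinylated H3K9me3 peptide; top concentration of the series differs between compounds; on the % scale 0 is the no-effect control and ±100 the full control effect; nearly all actives have a fitted effect of over 55% in size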
Chain of M-phase phosphoprotein 8 (Homo sapiens) (Q99549 whole entry, looked up): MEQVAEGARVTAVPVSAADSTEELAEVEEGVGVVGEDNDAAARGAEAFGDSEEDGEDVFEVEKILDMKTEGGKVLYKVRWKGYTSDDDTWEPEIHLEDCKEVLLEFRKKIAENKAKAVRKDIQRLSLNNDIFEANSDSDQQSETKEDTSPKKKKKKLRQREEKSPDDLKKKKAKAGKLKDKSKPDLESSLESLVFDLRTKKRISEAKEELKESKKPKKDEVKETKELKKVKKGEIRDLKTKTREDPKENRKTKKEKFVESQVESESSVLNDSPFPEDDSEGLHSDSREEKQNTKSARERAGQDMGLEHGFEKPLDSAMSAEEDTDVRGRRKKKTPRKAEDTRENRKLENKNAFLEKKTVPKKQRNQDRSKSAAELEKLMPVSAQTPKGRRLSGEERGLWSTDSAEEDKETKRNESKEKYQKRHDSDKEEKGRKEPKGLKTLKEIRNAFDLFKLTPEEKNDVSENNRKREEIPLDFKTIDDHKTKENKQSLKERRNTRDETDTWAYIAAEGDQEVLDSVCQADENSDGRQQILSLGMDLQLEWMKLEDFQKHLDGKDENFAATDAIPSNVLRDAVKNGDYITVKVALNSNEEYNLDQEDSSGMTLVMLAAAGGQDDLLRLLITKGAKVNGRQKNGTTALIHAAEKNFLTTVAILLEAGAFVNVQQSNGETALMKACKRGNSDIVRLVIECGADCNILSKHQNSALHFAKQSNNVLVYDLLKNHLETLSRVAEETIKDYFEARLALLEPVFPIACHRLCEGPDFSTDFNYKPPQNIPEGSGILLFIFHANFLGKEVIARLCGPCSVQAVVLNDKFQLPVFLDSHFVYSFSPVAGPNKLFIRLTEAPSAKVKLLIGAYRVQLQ
Procedure, shortened: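 AlphaScreen proximity signal from streptavidin donor and Ni-chelate acceptor beads (10 ug/mL each) reported binding of MPP8 to trimethyl-K9 H3(1-18) peptide, both at 50 nM. The complex formed 30 min before a 30 min compound exposure at room temperature, in PBS pH 7.4.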

[3] = target: Chromobox protein homolog 1 (Homo sapiens) (UniProt P83916); experiment: qHTS Validation Assay for Inhibitors of HP1-beta Chromodomain Interactions with Methylated Histone Tails (AID 488953);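 further: loss of AlphaScreen luminescence from HP1-beta binding biotinylated H3K9me3 peptide; series mostly up to about 110 µM; on the % scale 0 is the no-effect control and ±100 the full control effect; nearly all actives have a fitted effect of over 50% in size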
Chain of Chromobox protein homolog 1 (Homo sapiens) (P83916 whole entry, looked up): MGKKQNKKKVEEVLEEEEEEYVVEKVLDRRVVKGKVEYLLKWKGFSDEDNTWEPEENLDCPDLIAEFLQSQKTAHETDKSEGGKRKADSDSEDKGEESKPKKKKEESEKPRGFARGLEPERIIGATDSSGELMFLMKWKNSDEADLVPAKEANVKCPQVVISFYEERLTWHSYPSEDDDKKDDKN
Procedure, shortened: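 AlphaScreen proximity readout: streptavidin donor and Ni-chelate acceptor beads, 10 ug/mL final, 30 min dark, RT. Complex of 50 nM HP1-beta and 50 nM b-H3(1-18)K9me3 formed 30 min, then compound-treated 30 min; PBS pH 7.4/0.01% Tween-20.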

[4] = target: Methanococcus maripaludis chaperonin (MmCpn) (UniProt Q6LX38); experiment: High-Throughput Screening for Modulators of Cytosolic Chaperonin Activity: MmCpn Primary Screen (AID 488978);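 further: 50 nM MmCpn enzyme hydrolysing 30 µM ATP at 37 °C; 0% is about no effect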
Procedure, shortened: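 ATPase activity of 50 nM MmCpn was assayed with 30 uM ATP, 10 minutes at 37C, after a 5 min compound preincubation at room temperature. ADP production was read as HTRF emission at 590 and 665 nm.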

[5] = target: Thyrotropin receptor (Homo sapiens) (UniProt P16473); experiment: qHTS Assay for Antagonists of the Thyroid Stimulating Hormone Receptor (AID 488980); further: series mostly up to about 58 µM; 0% is about no effect
Procedure, shortened: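 Inhibition of cAMP raised by EC80 TSH (4 nM final) was read by HTRF, with lysate cAMP competing against cAMP-d2 for cryptate antibody after 30 min at room temperature. The cells were transfected HEK293 held in phosphodiesterase inhibitor RO 20-1724 at 70 uM.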

[6] = target: D(1A) dopamine receptor (Homo sapiens) (UniProt P21728); experiment: HTS Assay for Allosteric Agonists of the Human D1 Dopamine Receptor: Primary Screen for Agonists (AID 488981); further: 0% is about no effect
Chain of D(1A) dopamine receptor (Homo sapiens) (P21728 whole entry, looked up): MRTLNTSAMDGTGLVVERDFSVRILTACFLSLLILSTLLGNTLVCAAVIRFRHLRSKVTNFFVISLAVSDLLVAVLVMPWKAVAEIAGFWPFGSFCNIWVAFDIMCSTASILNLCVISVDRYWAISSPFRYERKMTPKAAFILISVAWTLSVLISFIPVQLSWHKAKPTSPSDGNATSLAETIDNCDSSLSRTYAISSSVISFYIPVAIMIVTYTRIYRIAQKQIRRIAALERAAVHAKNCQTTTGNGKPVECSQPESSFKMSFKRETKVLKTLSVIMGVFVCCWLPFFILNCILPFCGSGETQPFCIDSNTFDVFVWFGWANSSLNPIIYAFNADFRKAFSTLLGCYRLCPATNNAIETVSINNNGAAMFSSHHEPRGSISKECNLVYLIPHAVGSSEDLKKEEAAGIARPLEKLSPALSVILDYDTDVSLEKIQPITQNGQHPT
Procedure, shortened: (§1)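 Tetracycline-induced HEK293 T-REx cells force-coupled to calcium signalling were incubated overnight at 30 C and dye-loaded at room temperature. Calcium flux over 180 s after compound addition flagged agonists; a further 180 s read after EC20 dopamine flagged potentiators.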

[7] = target: D(1A) dopamine receptor (Homo sapiens) (UniProt P21728); experiment: HTS Assay for Allosteric Agonists of the Human D1 Dopamine Receptor: Primary Screen for Potentiators (AID 488982); further: 0% is about no effect
Procedure, shortened: as §1

[8] = target: D(1A) dopamine receptor (Homo sapiens) (UniProt P21728); experiment: HTS Assay for Allosteric Agonists of the Human D1 Dopamine Receptor: Primary Screen for Antagonists (AID 488983);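 further: calcium flux response to an EC80 dopamine challenge measured with no-wash dye; on the % scale 0 is the no-effect control and ±100 the full control effect; nearly all actives have a fitted effect of over 65% in size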
Procedure, shortened: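 Calcium flux readout, no-wash dye, inducible HEK293 T-REx D1 line (force-coupled). Compound added after 10 s baseline, 180 s kinetic read; then dopamine at EC80, further 180 s read.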

[9] = Validation screen for small molecules that induce genotoxicity in human embryonic kidney (HEK293T) cells expressing luciferase-tagged ELG1 (AID 493106); further: 0% is about no effect
Procedure, shortened: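 qHTS format; 2,000 HEK293T ELG1-luc cells/well; 23 nL compound via pin tool; 16 hr, 37 °C/5% CO2; ONE-Glo, 30 min RT; luminescence read.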

[10] = target: Thyrotropin-releasing hormone receptor (Homo sapiens) (UniProt P34981); experiment: qHTS for Small Molecule Agonists and Allosteric Enhancers of Human TRH Receptor: Validation Screen for Agonists (AID 493127;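 active means calcium activation more than 3 SD above the typical response in the agonist read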;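 further: intracellular calcium rise by fluo-8 fluorescence before TRH EC20 addition; 0% is about no effect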); settings: TRH receptor agonist cell assay; at 2 µM; stronger effect = higher value
Procedure, shortened: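 Read-out: intracellular calcium release measured kinetically by FDSS (fluo-8, ex 480/em 530 nm), 1 reading/s after a 10-cycle baseline. TRHR cells, 2000/well, cultured 18 h at 33.5C, dye-loaded at room temp. Compound-evoked positive calcium signal flags agonists.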

[11] = Nrf2 qHTS screen for inhibitors: Validation (AID 493153; active means well fitted inhibition curve with a large enough effect in the main read-out, with a control signal flat, not every such curve was filed as active); settings: viability change: measured here: cytotoxicity max response
Procedure, shortened: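 Concentration-response test in A549 ARE_Fluc reporter cells (5% FBS OPTI-MEM), compound exposure 18-24 h at 37°C, 5% CO2. Cell viability measured first by CellTiter-Fluor fluorescence; ARE-driven luciferase luminescence then measured as Nrf2 activity.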

[12] = qHTS for Inhibitors of Cell Surface uPA Generation: Validation Assay (AID 493164);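 further: RAW 264.7 macrophage cells exposed to compound for 18 h; 0% is about no effect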
Procedure, shortened: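 Compounds are titrated over seven points (2.45 nM–38.3 uM final) onto pre-plated RAW 264.7 cells and incubated for 18 h. Retained intracellular ATP, measured with ATP-Lite, indicates blocked lethal factor entry.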

[13] = target: Galactokinase (Homo sapiens) (UniProt P51570); experiment: qHTS Validation Assay for Inhibitors of Human Galactokinase (GALK) (AID 493189); further: 0% is about no effect
Procedure, shortened: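 Inhibition was measured as remaining ATP, detected by luciferase luminescence after a 1 h room-temperature reaction. Final conditions: 5 nM GALK, 100 uM galactose, 35 uM ATP, pH 8.0 HEPES buffer.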

[14] = Validation screen for small molecules that induce DNA re-replication in SW480 colon adenocarcinoma cells (AID 504364); further: 0% is about no effect
Procedure, shortened: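 Read-out: total Hoechst intensity of nuclei by fluorescence scanning imager; hits raise the fraction of nuclei with elevated DNA content. Cells received compound for 48 hr at 37 C before a 40 min stain.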

[15] = target: Peptidyl-prolyl cis-trans isomerase NIMA-interacting 1 (Homo sapiens) (UniProt Q13526); experiment: qHTS Validation Assay to Find Inhibitors of Pin1 (AID 504536; active means well fitted inhibition curve with a large enough effect in the polarisation, with a control signal flat, not every such curve was filed as active; the % refers to the polarisation;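 further: 0% = full Pin1 enzyme wells and -100% = no-enzyme wells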)
Procedure, shortened: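 Fluorescence polarization competition: compounds (titration) displace HiFluor-488-labeled Pin1-1b peptide from Pin1 (0.3 uM final) in pH 7.5 HEPES buffer with DTT, 10 min at room temperature; %Activity normalized to no-enzyme wells, curves fitted.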

[16] = target: Phosphoglycerate kinase, glycosomal (Trypanosoma brucei brucei) (UniProt P07378); experiment: qHTS Validation Assay to Find Inhibitors of Phosphoglycerate Kinase (AID 504547);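 further: control wells lack PGK and mark full inhibition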
Procedure, shortened: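 In TEA buffer (100mM, pH 7.6) containing 5mM MgCl2 and 0.01% Tween-20, the GAPDH-coupled PGK reaction proceeded for 60 minutes at room temperature before a single luminescence reading using Kinase-Glo Plus.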

[17] = target: phosphoglycerate mutase (Leishmania major) (UniProt Q4Q090); experiment: qHTS Validation Assay to Find Inhibitors of Phosphoglycerate Mutase (AID 504548);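 further: end-point luminescence from Kinase-GloPlus after the PGAM reaction; series mostly up to about 58 µM; on the % scale 0 is the no-effect control and ±100 the full control effect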
Procedure, shortened: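 Inhibition of L. major PGAM was assessed by Kinase-GloPlus luminescence following a 45-minute room-temperature reaction with enzyme at 1.25nM final.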

[18] = target: Ubiquitin carboxyl-terminal hydrolase 1 (Homo sapiens) (UniProt O94782); experiment: Inhibitors of USP1/UAF1: Pilot qHTS (AID 504865);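 further: rhodamine fluorescence freed from ubiquitin-rhodamine substrate followed over time; top concentration of the series differs between compounds; on the % scale 0 is the no-effect control and ±100 the full control effect; nearly all actives have a fitted effect of over 35% in size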
Procedure, shortened: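 Deubiquitinase activity followed as kinetic rhodamine fluorescence release from 150 nM Ub-Rho. 1 nM USP1/UAF1 with compound, after 15 min room-temperature preincubation, in HEPES pH 7.8 buffer containing TCEP, EDTA, BSA and Tween-20.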

[19] = target: Voltage-gated inwardly rectifying potassium channel KCNH2 (Homo sapiens) (UniProt Q12809); experiment: qHTS Assay for Small Molecule Inhibitors of the Human hERG Channel Activity (AID 588834);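 further: potency means the concentration at half of the fitted maximal effect; lower thallium flux fluorescence means stronger hERG block; nearly all actives have a fitted effect of over 50% in size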
Procedure, shortened: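 hERG block measured as reduced thallium-dye (FluxOR) fluorescence after stimulation buffer addition, read over 2 min. Cells were hERG-BacMam-transduced U2OS exposed to compound ~10 min […]; concentration-response fitted with Hill equation for AC50.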

[20] = target: Glutaminase kidney isoform, mitochondrial (Homo sapiens) (UniProt O94925); experiment: qHTS for Inhibitors of Glutaminase (GLS): LOPAC Validation (AID 624146);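 further: glutamate product detected by oxidase and peroxidase coupled Amplex red fluorescence gain; series mostly up to about 46 µM; on the % scale 0 is the no-effect control and ±100 the full control effect; nearly all actives have a fitted effect of over 60% in size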
Chain of Glutaminase kidney isoform, mitochondrial (Homo sapiens) (O94925 whole entry, looked up, canonical isoform): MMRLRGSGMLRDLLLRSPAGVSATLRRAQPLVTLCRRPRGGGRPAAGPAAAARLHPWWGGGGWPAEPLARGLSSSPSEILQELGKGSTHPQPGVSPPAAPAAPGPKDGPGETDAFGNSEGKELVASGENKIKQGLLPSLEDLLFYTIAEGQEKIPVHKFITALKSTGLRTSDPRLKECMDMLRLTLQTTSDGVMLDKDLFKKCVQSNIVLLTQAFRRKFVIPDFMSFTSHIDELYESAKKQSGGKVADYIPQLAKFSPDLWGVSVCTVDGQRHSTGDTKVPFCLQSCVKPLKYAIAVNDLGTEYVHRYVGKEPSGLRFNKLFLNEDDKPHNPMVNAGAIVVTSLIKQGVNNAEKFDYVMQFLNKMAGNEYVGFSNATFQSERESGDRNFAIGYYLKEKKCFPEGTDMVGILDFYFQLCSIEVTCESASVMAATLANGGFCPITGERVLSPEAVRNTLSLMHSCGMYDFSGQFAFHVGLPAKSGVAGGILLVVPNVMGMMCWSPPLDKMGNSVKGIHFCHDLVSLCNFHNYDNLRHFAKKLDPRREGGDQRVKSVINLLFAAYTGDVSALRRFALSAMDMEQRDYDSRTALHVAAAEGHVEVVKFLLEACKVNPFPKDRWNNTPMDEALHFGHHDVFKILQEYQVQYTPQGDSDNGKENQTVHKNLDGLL
Procedure, shortened: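 Read-out is an Amplex red fluorescence increase coupled through glutamate oxidase and HRP, measured before and after 30 min room-temperature incubation. hKGA is in 45 mM KH2PO4 (pH 8.2) with 0.02% Tween-20; glutamine added as 1mM solution.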

[21] = qHTS of Trypanosoma Brucei Inhibitors: LOPAC Validation (AID 624147); further: 0% is about no effect
Procedure, shortened: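 Luminescent Kinase-Glo Plus end-point after 45 min room-temperature reaction of T. brucei pyruvate kinase started with 130 uM ADP (final). Buffer TEA 50 mM pH 7.2 with KCl, MgCl2, BSA, Tween-20; titration-based qHTS with fitted concentration-effect curves.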

[22] = target: Glucagon-like peptide 1 receptor (Homo sapiens) (UniProt P43220); experiment: qHTS of GLP-1 Receptor Agonists: LOPAC Validation (AID 624148);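 further: 0% is about no effect; higher luminescence signal means agonism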
Chain of Glucagon-like peptide 1 receptor (Homo sapiens) (P43220 whole entry, looked up): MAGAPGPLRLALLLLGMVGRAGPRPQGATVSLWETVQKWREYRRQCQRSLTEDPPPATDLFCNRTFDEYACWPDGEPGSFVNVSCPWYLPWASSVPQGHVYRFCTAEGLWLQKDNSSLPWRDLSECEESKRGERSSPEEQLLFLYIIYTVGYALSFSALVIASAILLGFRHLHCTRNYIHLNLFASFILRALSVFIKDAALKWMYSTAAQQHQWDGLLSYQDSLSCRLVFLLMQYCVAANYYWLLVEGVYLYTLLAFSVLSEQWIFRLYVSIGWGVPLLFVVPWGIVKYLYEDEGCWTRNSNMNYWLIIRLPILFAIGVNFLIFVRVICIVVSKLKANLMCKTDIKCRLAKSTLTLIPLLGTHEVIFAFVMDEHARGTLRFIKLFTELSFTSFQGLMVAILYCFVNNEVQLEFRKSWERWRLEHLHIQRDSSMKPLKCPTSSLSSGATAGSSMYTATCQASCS
Procedure, shortened: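 HEK293 cells stably co-expressing a cAMP-responsive luciferase reporter and a hypersensitive GLP-1R were plated 12 h at 37 °C and exposed to compounds for 4-6 hr at 37 °C, 5% CO2. Luminescence was read 12 min after adding detection reagent.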

[23] = qHTS of Nrf2 Activators: LOPAC Validation (AID 624149); further: 0% is about no effect
Procedure, shortened: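 AREc32_Fluc cells, 1000/well, OPTI-MEM + 5% FBS, o/n 37 deg C 5% CO2; compound pin-transfer, 24 hr 37 deg C; Steady-Glo 30 min RT, luminescence read.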

[24] = HTS Assay for Allosteric Antagonists of the Human D2 Dopamine Receptor: Hit Validation in HTRF (AID 624455); further: on the % scale 0 is the no-effect control and ±100 the full control effect
Procedure, shortened: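 HTRF read-out; cells stably expressing D1 receptor; hits scored for inhibition of D1-mediated response. Primary screen: calcium flux, force-coupled inducible Hek293 Trex D2 line, antagonism vs EC80 dopamine.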

[25] = target: T1, Hexokinase-4 (Homo sapiens) + Glucokinase regulatory protein (Homo sapiens) (UniProt P35557+Q14397); experiment: qHTS assay for inhibitors of recombinant human GCK-GKRP interaction: Diaphorase-coupled assay (AID 743205)
T1 sequence (P35557 whole entry, looked up): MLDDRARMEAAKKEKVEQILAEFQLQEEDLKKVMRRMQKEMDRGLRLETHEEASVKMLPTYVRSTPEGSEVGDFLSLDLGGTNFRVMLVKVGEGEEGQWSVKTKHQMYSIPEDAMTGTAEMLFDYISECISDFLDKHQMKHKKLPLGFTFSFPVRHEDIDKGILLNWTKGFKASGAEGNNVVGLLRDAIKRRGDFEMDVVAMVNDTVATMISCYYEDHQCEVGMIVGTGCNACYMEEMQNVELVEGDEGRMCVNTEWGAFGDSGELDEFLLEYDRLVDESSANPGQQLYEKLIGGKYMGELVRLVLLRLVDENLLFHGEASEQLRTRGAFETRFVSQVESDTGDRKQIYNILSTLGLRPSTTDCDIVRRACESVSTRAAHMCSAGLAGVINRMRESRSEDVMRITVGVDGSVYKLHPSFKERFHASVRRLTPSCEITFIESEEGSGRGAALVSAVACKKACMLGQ
T1 sequence (Q14397 whole entry, looked up): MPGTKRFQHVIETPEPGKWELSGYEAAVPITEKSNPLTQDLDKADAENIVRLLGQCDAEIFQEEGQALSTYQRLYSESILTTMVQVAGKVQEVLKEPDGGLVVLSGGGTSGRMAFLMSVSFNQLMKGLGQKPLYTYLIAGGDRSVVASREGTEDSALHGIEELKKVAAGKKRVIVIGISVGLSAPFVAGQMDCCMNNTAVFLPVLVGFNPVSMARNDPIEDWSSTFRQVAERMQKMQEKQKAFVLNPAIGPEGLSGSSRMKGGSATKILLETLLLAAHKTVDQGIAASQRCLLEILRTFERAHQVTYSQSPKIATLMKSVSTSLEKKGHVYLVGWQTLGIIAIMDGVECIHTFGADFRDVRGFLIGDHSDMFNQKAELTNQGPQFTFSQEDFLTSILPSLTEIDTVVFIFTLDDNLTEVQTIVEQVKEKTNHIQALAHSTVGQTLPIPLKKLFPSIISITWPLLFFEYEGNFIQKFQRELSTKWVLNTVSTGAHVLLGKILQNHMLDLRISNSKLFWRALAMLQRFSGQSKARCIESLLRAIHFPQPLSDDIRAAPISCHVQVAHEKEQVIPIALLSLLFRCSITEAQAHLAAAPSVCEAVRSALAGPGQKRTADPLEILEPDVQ
Procedure, shortened: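 A kinetic fluorescence read (Ex 525/Em 590 nm, every minute for 30 minutes) tracked resorufin from a G6PDH-diaphorase coupled GCK reaction. It contained 10 nM GST-GCK, 10 nM FLAG-GKRP, 5 mM glucose, 0.4 mM ATP in Hepes pH 7.6. Normalized to with/without-enzyme DMSO controls.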

[26] = target: T1, Hexokinase-4 (Homo sapiens) + Glucokinase regulatory protein (Homo sapiens); experiment: qHTS assay for inhibitors of recombinant human GCK-GKRP interaction: HTRF assay (AID 743207);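 further: 0% = DMSO with GCK present and -100% = DMSO wells lacking GCK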
Procedure, shortened: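 After 60 min equilibration at room temperature with anti-FLAG XL665 and anti-GST antibodies, FRET ratio (665/615 nm, excitation 320 nm) was read. Proteins: GST-GCK and FLAG-GKRP, each 5 nM, plus 2 uM S6P, pH 7.1 buffer; GCK-free wells define minimum signal.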

[27] = Natriuretic polypeptide receptor (hNpr1) antagonism - Pilot counterscreen GloSensor control cell line (AID 1347045; calls by dose curve; further: series mostly up to about 38 µM; on the % scale 0 is the no-effect control and ±100 the full control effect)
Procedure, shortened: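 HEK293 cGMP-sensor cells; 2% GloSensor reagent 2 h RT; LOPAC compounds in 1:5 titrations 30-50 min; 50 uM SNP 20 min; luminescence pre-read and post-read.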

[28] = target: Atrial natriuretic peptide receptor 1 (Homo sapiens) (UniProt P16066); experiment: Natriuretic polypeptide receptor (hNpr1) antagonism - Pilot screen (AID 1347049; calls by dose curve;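 further: HEK293 cells with hNpr1 and GloSensor cGMP luciferase stimulated by 0.1 nM hNppA; agonist-evoked cGMP luminescence read 20 min after hNppA addition; series mostly up to about 58 µM; on the % scale 0 is the no-effect control and ±100 the full control effect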)
Procedure, shortened: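 Cells expressing receptor plus cGMP biosensor are seeded and incubated overnight at 37C, then loaded with GloSensor reagent (2% final) at room temperature for 2 h. Library compounds go on for 30 min. A pre-read precedes agonist (hNppA, 0.1 nM final) and a 20-min readout.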

[29] = target: Atrial natriuretic peptide receptor 2 (Homo sapiens) (UniProt P20594); experiment: Natriuretic polypeptide receptor (hNpr2) antagonism - Pilot subtype selectivity assay (AID 1347050; calls by dose curve; further: on the % scale 0 is the no-effect control and ±100 the full control effect)
Chain of Atrial natriuretic peptide receptor 2 (Homo sapiens) (P20594 whole entry, looked up): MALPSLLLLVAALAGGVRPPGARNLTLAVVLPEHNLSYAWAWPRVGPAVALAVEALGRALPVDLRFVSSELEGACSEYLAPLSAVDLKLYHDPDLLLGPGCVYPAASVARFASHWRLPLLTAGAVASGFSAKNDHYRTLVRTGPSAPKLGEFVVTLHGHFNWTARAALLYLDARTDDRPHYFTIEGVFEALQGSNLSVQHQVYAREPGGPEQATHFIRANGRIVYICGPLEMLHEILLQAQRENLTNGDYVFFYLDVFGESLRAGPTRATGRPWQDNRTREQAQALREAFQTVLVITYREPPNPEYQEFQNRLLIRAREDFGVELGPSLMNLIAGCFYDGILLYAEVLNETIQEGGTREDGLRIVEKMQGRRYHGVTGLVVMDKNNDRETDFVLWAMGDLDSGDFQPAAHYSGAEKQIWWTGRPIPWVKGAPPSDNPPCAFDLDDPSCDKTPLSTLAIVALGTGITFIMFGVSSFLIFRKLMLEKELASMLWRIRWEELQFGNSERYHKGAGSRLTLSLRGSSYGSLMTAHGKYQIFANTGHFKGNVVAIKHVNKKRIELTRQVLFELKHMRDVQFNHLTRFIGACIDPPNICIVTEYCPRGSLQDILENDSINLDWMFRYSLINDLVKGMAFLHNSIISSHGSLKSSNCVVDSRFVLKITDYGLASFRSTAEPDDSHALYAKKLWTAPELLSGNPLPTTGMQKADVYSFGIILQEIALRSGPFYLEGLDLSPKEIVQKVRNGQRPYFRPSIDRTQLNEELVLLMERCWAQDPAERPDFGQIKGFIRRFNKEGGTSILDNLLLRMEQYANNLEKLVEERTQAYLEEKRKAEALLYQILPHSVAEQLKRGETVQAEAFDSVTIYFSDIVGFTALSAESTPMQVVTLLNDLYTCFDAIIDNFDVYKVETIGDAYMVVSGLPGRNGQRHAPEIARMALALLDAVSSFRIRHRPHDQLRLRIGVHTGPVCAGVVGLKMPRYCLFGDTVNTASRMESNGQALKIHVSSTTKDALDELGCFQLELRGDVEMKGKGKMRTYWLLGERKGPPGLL
Procedure, shortened: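 Read-out: GloSensor luminescence (CCD imager), baseline vs post-stimulation. HEK293 cells expressing hNpr2; compounds pre-incubated 30-50 min at ambient temperature; hNppC 1 nM final, 20 min.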

[30] = target: Parathyroid hormone/parathyroid hormone-related peptide receptor (Homo sapiens) (UniProt Q03431); experiment: qHTS for PTHR1 Agonists: Optimization Screen against the NCGC LOPAC library (AID 1347079);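 further: GloSensor cAMP luminescence in HEK-293 GP2 cells expressing human PTHR1 with IBMX; 0% is about no effect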
Procedure, shortened: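 Signal increase flags agonism. GP2 cells, derived from HEK-293, express human PTHR1 and a GloSensor cAMP construct.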

[31] = tested on: Zika virus NS2B-NS3 protease; experiment: Primary screen GU AMC qHTS for Zika virus inhibitors (AID 1347154);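 further: 0% = no-inhibitor control and -100% = no-enzyme control; nearly all actives have a fitted effect of over 70% in size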
Procedure, shortened: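 Unlinked Zika NS2B hydrophilic domain/NS3 protease domain noncovalent complex (25 nM final) in 10 mM Tris-HCl pH 8.0, 0.01% Tween 20, with AMC peptide substrate. Fluorescence (ex 340, em 450 nm) change over 15 min, room temperature; percent inhibition fitted to 4-parameter Hill equation.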

[32] = Validation qHTS assay for inhibitors of Activation Induced Cytidine Deaminase (AID): UDG Counterscreen signal (AID 1347427); further: 0% is about no effect
Procedure, shortened: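 Fluorescence at 560 nm excitation, 665 nm emission reports UDG signal after 250 mM NaOH (2x) addition and 30 min. Enzymes (AID 1 uM, UDG 2 U/mL, at 4/3x) preincubated 10 min with compound, then 4 h with 4x 250 nM DJC20/DJC23 substrate at room temperature.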

[33] = target: Single-stranded DNA cytosine deaminase (Homo sapiens) (UniProt Q9GZX7); experiment: Validation qHTS assay for inhibitors of Activation Induced Cytidine Deaminase (AID): AID signal (AID 1347429); further: on the % scale 0 is the no-effect control and ±100 the full control effect
Chain of Single-stranded DNA cytosine deaminase (Homo sapiens) (Q9GZX7 whole entry, looked up): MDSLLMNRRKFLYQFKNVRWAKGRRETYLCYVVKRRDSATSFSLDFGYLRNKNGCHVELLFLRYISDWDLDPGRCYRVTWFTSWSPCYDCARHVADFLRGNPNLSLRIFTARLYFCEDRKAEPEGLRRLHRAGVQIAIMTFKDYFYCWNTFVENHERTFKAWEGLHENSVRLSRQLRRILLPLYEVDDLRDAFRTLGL
Procedure, shortened: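 AID+UDG coupled FRET deamination; cpds up to 114 uM final; DJC20/DJC23 substrate, 4 hr RT; NaOH stop, 30 min RT; read Ex 540/Em 590.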

C1CCC(N=C(NC23CC4CC(CC(C4)C2)C3)N2CCOCC2)CC1
4.19%: viability change [11]
active: Potency [19] 11.2 µM
inactive: Potency [1] | Potency [2] | Potency [3] | outcome [4] | outcome [5] | outcome [6] | outcome [7] | outcome [8] | Potency [9] | activation [10] 1.31% | outcome [11] | outcome [12] | outcome [13] | outcome [14] | Potency [15] | Potency [16] | outcome [17] | Potency [18] | Potency [20] | outcome [21] | outcome [22] | outcome [23] | outcome [24] | outcome [25] | outcome [26] | Potency [27] | Potency [28] | Potency [29] | outcome [30] | Potency [31] | outcome [32] | Potency [33]
